# Assay results published in PMC4336329 (PLoS ONE, 2015).
# Screen size: about 310,000 compounds; about 2,200 (0.71%) showed an effect of 50% or more. The effect is printed as a negative number. The sample holds strong results, similar compounds and a random draw of the others, so the mix is not that of the screen.
# Biological target: human ether-à-go-go-related gene (hERG) potassium channel (human, UniProt Q12809)
# Test: primary screen, population patch clamp on CHO cells stably expressing hERG; higher = less effect of the substance
# Sequence of human ether-à-go-go-related gene (hERG) potassium channel (Q12809 whole entry, looked up): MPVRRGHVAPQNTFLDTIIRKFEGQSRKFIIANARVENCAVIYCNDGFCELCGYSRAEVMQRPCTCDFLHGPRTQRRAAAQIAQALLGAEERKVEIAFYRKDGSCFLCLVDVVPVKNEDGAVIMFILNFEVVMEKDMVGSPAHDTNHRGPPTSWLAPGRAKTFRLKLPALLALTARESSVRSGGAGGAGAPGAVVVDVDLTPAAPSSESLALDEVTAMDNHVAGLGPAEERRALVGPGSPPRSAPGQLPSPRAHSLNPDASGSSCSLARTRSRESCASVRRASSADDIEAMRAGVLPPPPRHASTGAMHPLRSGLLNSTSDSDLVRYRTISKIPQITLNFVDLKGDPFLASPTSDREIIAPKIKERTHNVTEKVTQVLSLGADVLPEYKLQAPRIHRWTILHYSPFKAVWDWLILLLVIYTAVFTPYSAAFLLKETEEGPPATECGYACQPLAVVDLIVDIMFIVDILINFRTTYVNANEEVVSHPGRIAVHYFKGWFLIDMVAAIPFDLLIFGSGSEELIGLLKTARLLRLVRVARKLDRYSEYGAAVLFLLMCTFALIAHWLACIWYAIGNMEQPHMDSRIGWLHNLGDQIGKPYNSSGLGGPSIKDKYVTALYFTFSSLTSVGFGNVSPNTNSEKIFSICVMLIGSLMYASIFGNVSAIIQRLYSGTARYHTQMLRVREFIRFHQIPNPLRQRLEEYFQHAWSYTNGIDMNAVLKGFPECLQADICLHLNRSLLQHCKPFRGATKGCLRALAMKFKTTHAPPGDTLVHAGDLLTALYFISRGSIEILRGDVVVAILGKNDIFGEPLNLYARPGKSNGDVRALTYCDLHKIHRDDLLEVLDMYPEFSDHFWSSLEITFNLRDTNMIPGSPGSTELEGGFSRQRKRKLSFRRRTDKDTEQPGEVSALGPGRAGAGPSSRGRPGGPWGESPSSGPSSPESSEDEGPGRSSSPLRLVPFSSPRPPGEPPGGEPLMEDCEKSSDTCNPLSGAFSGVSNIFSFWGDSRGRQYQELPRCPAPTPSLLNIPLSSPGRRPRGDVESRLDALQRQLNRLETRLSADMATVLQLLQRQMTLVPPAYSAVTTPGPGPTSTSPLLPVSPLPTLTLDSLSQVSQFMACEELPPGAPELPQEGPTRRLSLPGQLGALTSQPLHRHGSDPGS
row,SMILES,"hERG current change (%, negative = inhibition) at 1uM"
1,Cl.OC(COc1ccc(Cl)cc1)CN1CCN(c2ccccc2)CC1 (centres unmarked),0.0675%
2,CC1(C)Cc2c(cnn2-c2ccc(F)cc2)C(NC(=O)CCn2cncn2)C1 (centres unmarked),-40.7%
3,O=C1CS/C(=N/N=C2C3CC4CC(C3)CC2C4)N1,-4.65%
4,COc1ccccc1C(=O)C1CCCN(C(=O)c2cccc(-n3cccn3)c2)C1 (centres unmarked),9.07%
5,Cc1nc2sccn2c(=O)c1S(=O)(=O)N1CCN(c2ccc(F)cc2)CC1,-23%
6,O=C(Nc1ccc2oc(=O)ccc2c1)c1cccnc1Cl,-2.76%
7,CCN(CC)CCCNC(=S)Nc1ccc(Br)cc1,-8.09%
8,COc1ccc(-c2nc3cc(C)ccn3c2NCC2CCCO2)cc1OC.Cl (centres unmarked),-55.3%
9,S=C(NN=C1C2CC3CC(C2)CC1C3)Nc1ccccc1,11.9%
10,CCOC(=O)N1CCN(Cc2nc(N)nc(Nc3ccc(Oc4ccccc4)cc3)n2)CC1,-36.8%
11,CC(C)CN1CCC(=O)N([C@H](COc2ccccc2)Cc2ccccc2)CC1,-29.8%
12,COc1ccc([N+](=O)[O-])cc1N(CC(=O)N1CCCC1)S(C)(=O)=O,10.2%
13,CCOC(=O)C1(Cc2cccc(OC)c2)CCN(Cc2ccccc2OC)CC1,-18.5%
14,COc1ccc(CCNc2nc(-c3cccnc3)nc3ccccc23)cc1OC,9.94%
15,Cc1cc(C)cc(N2CC(O)Cn3c2nc2c3c(=O)[nH]c(=O)n2C)c1 (centres unmarked),9.84%
16,CNC(=O)c1ccccc1NC(=O)C1CC(=O)N(c2ccc(OC)cc2)C1 (centres unmarked),9.77%
17,Cc1[nH]c2ccccc2c1C(=O)CN1CCN(C/C=C/c2ccccc2)CC1,-50.4%
18,Cc1ccc(C2=CC(=O)C[C@H](c3ccc(F)cc3)C2)cc1,14.5%
19,CN(CCc1ccccc1)C1CCCN(S(=O)(=O)c2cccc(F)c2)C1 (centres unmarked),-2.76%
20,O=C(NCc1cccnc1)c1cccn2c(=O)c3sccc3nc12,-16.3%
21,CCOC(=O)C1(CCc2ccccc2)CCN(Cc2nccn2CC)CC1,-47.2%
22,COc1ccc(N2CCN(C(C)C(=O)N(C)Cc3ccccc3)CC2)cc1 (centres unmarked),-10%
23,OCCOc1cccc(CN2CCC(CO)(CCOc3ccccc3)CC2)c1,-2.72%
24,Cc1ccc(-c2ccc(/C=C3\SC(N4CCOCC4)=NC3=O)o2)cc1,-54.6%
25,O=C(Nc1nccs1)c1nc[nH]c1C(=O)N1CCc2ccccc2C1,3.14%
26,O=C(CCN1CCN(C/C=C/c2ccccc2)CC1)Nc1cccc(F)c1,-62.6%
27,CS(=O)(=O)Nc1ccc(C2=NN(C(=O)c3ccco3)C(c3cccc(F)c3)C2)cc1 (centres unmarked),-85.9%

row,SMILES,"hERG current change (%, negative = inhibition) at 1uM"
1,CCOC(=O)c1c2n(c3c(NCc4ccccc4)ncnc13)CCCC2,-70.3%
2,CCOC(=O)c1c(NC(=O)CN2CCOCC2)sc2c1CC(C)(C)OC2,11.7%
3,O=c1[nH]nc(Cc2ccc(-c3cccc(Cl)c3)o2)c2ccccc12,6.53%
4,COc1cccc(CCc2nnc(CCC(=O)N3CCN(Cc4ccccn4)CC3)o2)c1,10.2%
5,Cc1ccc2nc(SCC(=O)N/N=C/c3ccco3)cc(C)c2c1,9.47%
6,O=C(NCCN1CCN(C(=O)c2cccc(Br)c2)CC1)C(=O)NCc1ccccc1,-11.2%
7,CCn1c(SCC(=O)N2CCCCCC2)nc2ccccc2c1=O,2.02%
8,CCCn1c2ccccc2c2cnn(CC(=O)NCCN(CC)CC)c(=O)c21,-67%
9,COc1ccc(/C=C(\NC(=O)c2ccc(Cl)cc2)C(=O)NCCCn2ccnc2)cc1OC,9.45%
10,COc1ccc(C(=O)c2c3ccc([N+](=O)[O-])cc3[n+]([O-])n2CCC[NH3+])cc1.[Cl-],-13.5%
11,Cc1c(Cl)cccc1-c1ccc(C(=O)N2CCN(c3ccc([N+](=O)[O-])cc3)CC2)o1,-1.98%
12,CCOc1cccc(C2/C(=C(/O)c3ccc4c(c3)CC(C)O4)C(=O)C(=O)N2Cc2cccnc2)c1 (centres unmarked),18.4%
13,CC(C1CC1)N(Cc1ccccc1)C(=S)Nc1ccccc1Cl (centres unmarked),3.13%
14,COc1ccc(/C=C(/NC(=O)c2ccccc2)C(=O)N2CCCC2)cc1,6.1%
15,CCc1cccc(NC(=O)C2CCCN(S(=O)(=O)c3ccc4[nH]c(=O)ccc4c3)C2)c1 (centres unmarked),-0.861%
16,CCc1nn(CC(=O)NCCCN2CCc3ccccc3C2)c(=O)c2cc3sccc3n12,-53.8%
17,COc1ccc(NC(=O)c2ccc(S(=O)(=O)NCc3cccnc3)cc2)cc1,-13.3%
18,Cl.Cn1c2c(c3ccccc31)CCN1CCC[C@]21c1ccccc1,12.1%
19,CCN(CC)CC(O)CN(c1ccccc1)S(=O)(=O)c1ccc2ccccc2c1.Cl (centres unmarked),-78.5%
20,Fc1ccc(NCc2ccccc2F)cc1Cl,-76.5%
21,Cc1cc(C)c2c(N)c(C(=O)NNC(=O)c3ccccc3)sc2n1,12.8%
22,COC(=O)c1[nH]c2ccc(Br)cc2c1NC(=O)CN1CCN(C2CCCCC2)CC1,-85.1%
23,OC1(c2ccc(Cl)cc2)CCN(Cc2cn[nH]c2-c2ccc(F)cc2)CC1,-27.2%
24,CCN(C(=O)C1=COCCO1)c1nc2c(C)cccc2s1,0.721%
25,C=Cc1ccc(COC(=O)c2cn(CC)c3nc(C)ccc3c2=O)cc1,-21%
26,Nc1c(C(=O)c2ccc(Cl)cc2)oc2ccccc12,18%
